# Measurements: the supplement of paper PMC8728848
# The full list was thinned out, with the strongest signals kept by preference.
# Columns and labels:
# Experiment in all cases: glycan array binding signal (z-score within array); higher = stronger binding
# Details in all cases: glycan notation: IUPAC condensed, linker removed
# [1] = molecular target: Neu5Ac(a2-3)Gal6S(b1-4)[Fuc(a1-3)]GlcNAc
# How it was run: (§1)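 The binding signal is a Z-score computed within each array. Data were drawn from 3228 arrays in the Consortium for Functional Glycomics database, restricted to those with a known protein sequence. Scores were averaged over arrays of the same protein sequence at different concentrations or buffers, and over linkers, and negative values can be taken as non-binding.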
# [2] = molecular target: Neu5Ac(a2-6)Gal(b1-4)GlcNAc(b1-2)Man(a1-3)[Neu5Ac(a2-6)Gal(b1-4)GlcNAc(b1-2)Man(a1-6)]Man(b1-4)GlcNAc(b1-4)GlcNAc
# How it was run: as §1
# [3] = molecular target: Neu5Ac(a2-6)Gal(b1-4)GlcNAc(b1-2)Man(a1-6)Man(b1-4)GlcNAc(b1-4)GlcNAc
# How it was run: as §1
# [4] = molecular target: Neu5Ac(a2-6)GlcNAc(b1-4)GlcNAc
# How it was run: as §1
# [5] = molecular target: Neu5Ac(a2-6)GlcNAc(b1-4)GlcNAc(b1-4)GlcNAc
# How it was run: as §1
# [6] = molecular target: Neu5Ac9Ac(a2-3)Gal(b1-4)GlcNAc
# How it was run: as §1
binder,measurement,setting,value
"NanI (Corynebacterium diphtheriae), C6JSW7 (protein) MTNTLESNPMTTTTGALTITFATTCDGPLAHIPHHLDLNIIHGRIQGTTAHRRIDAEDPDGLDDGLPHHLCLSVDTTGTHLFIDGYEAFSTTQTEWFDTSELTLNPHGDLTIIDHQILNHAPTPRQARNLAPAAEPLVWFAGSHLSTRDTQRISHLTHGSLRLLMKTRGTGQGGVAFQAHTINGDLTLEIIDGTLIFSVRCHDEDYVRITAPGRWDDGQIYDVVIVCGRGATDIYVDGQQLIHSPGAAFFNDLSGELSVHIGTAASGVRLFGEVQSGMIYPHVFNHHQVQRLATVEPIATQALFDCLLDGAQSYRIPSLITTDSGVIIAGADKRVSIANDAPNDIDFVLRRSVDGGRTWQPPRTILQLPDTACVTDSVLLQDHTTGRIFAFLDQFPAGIGQPNAAFGTGFDADGNRIGHFADGSTCTMPREVDQLEASFFSDPHTAPPGIVFQHPSCHLWMLTSDDDGLTWSTPRDLTPDVKEEWMRFCGTSPGNGIQLQRDTHAGRLLIPMYYTKGDQFFAAALYSDDHGDTWHRGESPDLEMYESTLVEASDGSVLLWARNQHPSGAVAHARSTDGGHSWSQVTFNPNVPEIFSQPNALRVTNPDGIIFANASQLLPFRGRGVLRMSTNDGASWQHNRVFNPRHYVYQCMTQLPDGSIGLLWEREMQGLFFSIIPMTWIMQGYAL",glycan array binding signal (z-score),[1],-0.34
same,glycan array binding signal (z-score),[2],0.411
same,glycan array binding signal (z-score),[3],-0.415
same,glycan array binding signal (z-score),[4],0.019
same,glycan array binding signal (z-score),[5],-0.157
same,glycan array binding signal (z-score),[6],-0.533
